Source: ChEMBL document CHEMBL3988442, “University of Dundee, Small-Polar-MMV Screening Library” (2021)
Screen size: about 69,000 compounds; about 950 (1.4%) showed an effect of 50% or more. Shown is part of a subset that was picked to be rich in strong results.

Tested on: Mycobacterium tuberculosis
Assay: Cornell M. t heat shock assay; also: in the data most compounds retested in dose-response had high values
Type: functional, organism-based
Set-up: dose or concentration left out as unconfirmed

Structure (SMILES)	Percent Effect [%]
O=C(Nc1cc(Cl)ccn1)c1nc(N2CCCC2)ncc1Cl	5.327
COCCNS(=O)(=O)c1cccc2c1CN(C(=O)c1cnccn1)CC2	3.399
Cc1[nH]/c(=N\C(=O)c2csc(NC3CC3)n2)sc1C	102.4
COCCN(CCOC)C(=O)c1cn(C(C)(C)C)c2ncccc12	20.52
CC(C)CN1C[C@H](COCc2ccccc2)Oc2ncccc2C1=O	61.32
Cc1cc(NC(=O)C(C)Nc2cccc(COCc3ccco3)c2)on1 (stereo unspecified)	4.042
Cn1nccc1NC(=O)CN1CCc2sccc2C1	-34.76
CCOCC1c2c(ncn2C)CCN1C(=O)c1cscn1 (stereo unspecified)	57.96
c1sc(C2CCCCC2)nc1CN1CCn2c(nnc2C2CC2)C1	7.076
O=C(O)C(F)(F)F.O=C(O)C(F)(F)F.c1ccc(CN2CCn3c(Cn4cncn4)cnc3C2)nc1	0.3776
Cn1cc(-c2csc(N3CCSCC3)n2)cn1	7.511
COc1ccc(CNC(Cc2ccsc2)c2ccc(C)cn2)c(OC)c1 (stereo unspecified)	104.3
CCc1cc(N(C)Cc2[nH]nc3c2CCC3)nc(N2CCOCC2)n1	-16.74
CCN(CCN(C)C)c1nc(CCN)nc2sc(C)c(C)c12	91.54
CCc1nnc(CSc2ccccn2)o1	0.1559
O=C(O)C(F)(F)F.O=C(O)C(F)(F)F.O=C([C@H]1C[C@H]2OCC[C@H]2N(Cc2cccnc2)C1)N1CCCO1	-0.4009
CC(=O)Nc1nc(C(=O)NCc2ccc(N3CCCCCC3)nc2)cs1	8.395
N#Cc1cccc(CN2Cc3nccn3CC(COCC3CC3)C2)c1.O=C(O)C(F)(F)F (stereo unspecified)	-23.01
Cn1cc(CN2CCC[C@]3(C[C@H](Oc4ncccc4F)CO3)C2)cn1.O=C(O)C(F)(F)F.O=C(O)C(F)(F)F	15.03
O=C(CN1CCCC(c2ccn[nH]2)C1)Nc1nc2c(s1)CCC2 (stereo unspecified)	104
CO[C@H]1CN(CC2CC2)[C@@H]2CCCO[C@H]12.O=C(O)C(F)(F)F	13.63

Structure (SMILES)	Percent Effect [%]
CN(C)CCN1CCCC12CCN(C(=O)c1ccco1)CC2.O=C(O)C(F)(F)F.O=C(O)C(F)(F)F	-2.887
CCSCCn1cc(-c2nccs2)nn1	12.13
CC(=O)c1cc(CN2C[C@H]3CC[C@@H]2CN(S(C)(=O)=O)C3)cs1	74.41
Cc1ccc(CN2CC[C@@H]3OCCN(S(C)(=O)=O)[C@H]3CC2)s1.O=C(O)C(F)(F)F	16.37
CC(C)C(=O)N1CCN(Cc2ccccn2)CC2(CC(=O)N(C)C2)C1.O=C(O)C(F)(F)F.O=C(O)C(F)(F)F (stereo unspecified)	-3.72
CCc1ccc2c(C3CN(S(C)(=O)=O)C3)ncn2c1	-5.732
CO[C@@H]1CCN(Cc2cccs2)[C@@H]2CN(Cc3ccncc3)C[C@@H]21.O=C(O)C(F)(F)F.O=C(O)C(F)(F)F.O=C(O)C(F)(F)F	42.16
Cc1ccc(N2N=C(C(N)=O)S(=O)(=O)c3cccnc32)cc1	105.6
CCCc1cc(=O)n(CC(=O)NC(C)C)c(-n2nc(C)cc2C)n1	96.11
CCN1CCC(=O)N(C)Cc2cc(F)ccc21	13.57
CCc1nc(N2CCCC(CCCOC)C2)c2cnn(C)c2n1 (stereo unspecified)	-4.574
CN(Cc1cccc(F)c1)C(=O)CS(=O)(=O)Cc1ccc(Cl)c(Cl)c1	52.33
Cc1cc(Cc2cccc(C(F)(F)F)c2)cc(C2CCCNC2)n1 (stereo unspecified)	52.39
O=C(O)C(F)(F)F.O=C(c1ccoc1)N1CC[C@@H]2O[C@@H](COCCN3CCCC3)CC[C@@H]21	-1.941
CCCc1cc(NCCn2cccn2)n2nccc2n1	70.39
CC(C)Cn1ccnc1CNC(=O)NC(C)(C)c1nccs1	-19.09
Fc1cccc(CN2CCC(c3noc(-c4cnccn4)n3)CC2)c1F	-19.36
c1cnnc(N2CCCC2CNc2nc3ccccc3o2)c1 (stereo unspecified)	-7.44
Cn1cc2c(n1)C(CNCc1ccco1)OCC2.O=C(O)C(F)(F)F.O=C(O)C(F)(F)F (stereo unspecified)	-43.95
CNC(=O)CN1CCCC12CCN(C(=O)c1ccoc1)CC2.O=C(O)C(F)(F)F	6.336
CC1=C(C#N)C(=O)N(C)C(=O)/C1=C\C1=Cc2ccccc2OC1	-26.04

Structure (SMILES)	Percent Effect [%]
Cc1cccc(CN2CC3(CCN(C4CCOC4)CC3)OCC2=O)n1.O=C(O)C(F)(F)F.O=C(O)C(F)(F)F (stereo unspecified)	-30.47
O=C(NCCN1CCOCC1)c1ccn(-c2ccc3ccccn23)n1.O=C(O)C(F)(F)F	-22.38
Br.Cc1cccc(N(CC(=O)c2ccccc2)C2=NCCCCC2)c1	15.52
CCN1CCc2cc(-c3cncn3CC(=O)NC(C)(C)C)ccc21.Cl	19.95
O=C1CCNC(=O)N1CC(=O)N1CCC1c1ccc(F)cc1 (stereo unspecified)	51.34
COc1ccc(F)c(CN2CCCC3(CCN(S(C)(=O)=O)C3)C2)c1 (stereo unspecified)	-18.53
CCc1nc(CN2CCCN(C(=O)c3cnc[nH]3)CC2)cs1	30.64
Cc1cccc(CN(Cc2ccccn2)Cc2ncc(C(C)(C)C)o2)c1	77.52
COCCN1C[C@@H]2CCCO[C@@H]2[C@H](N(C)Cc2ccco2)C1.O=C(O)C(F)(F)F.O=C(O)C(F)(F)F	1.752
CC(C)n1nccc1NC(=O)CN1CCc2sccc2C1	-0.741
Cc1cccc(Nc2cc(C)nc(C3CCN(C(C)C)C3)n2)n1.O=CO (stereo unspecified)	-16.48
Cc1nnc(CN(C)C2CCN(Cc3nc4ccccc4n3C)C2)o1 (stereo unspecified)	28.12
CCN(CC)C(=O)CN(C)C(=O)c1ccc(-c2ccsc2)nc1C	-2.005
CC(C)NC(=O)C1(CC2CC(c3ccc(F)cc3)=NO2)CCNCC1.O=C(O)CC(O)(CC(=O)O)C(=O)O (stereo unspecified)	-19.28
CCc1ccc(CN2C[C@H](OC)[C@H]3COC[C@H]32)o1.O=C(O)C(F)(F)F	46.3
Cc1csc(CN2C[C@@H]3COC[C@]3(COCC(=O)N(C)C)C2)n1.O=C(O)C(F)(F)F	-22.07
CN1Cc2ccccc2CC2(CCN(CCO)CC2)C1=O.O=C(O)C(F)(F)F	19.63
Fc1ccccc1CC1CCN(Cc2nccs2)CC1	7.97
Cc1oc(-c2nc(C#N)c(NC(C)(C)C)o2)cc1S(=O)(=O)N1CCCC1	1.248
